Activity calls are given as the source filed them. Rule for the calls: active = hit-call score of the fitted dose curve at least 0.9, where 1 is the maximum; inactive = score below 0.9.

Read-out in this assay: Urokinase-type plasminogen activator receptor (uPAR), PLAUR (gene 5329)
Nature of the assay: BSK_BE3C_uPAR: BioMAP Diversity Plus: BE3C Assay for Urokinase-type plasminogen activator receptor (uPAR) Biomarker Activity (AID 2283039).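 For outcome: cells exposed to compound for one day before measurement.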 The settings on record: primary human bronchial epithelial cells; actives raise or lower the signal. The protocol:
BSK_BE3C is a cell-based, multiplexed-readout assay that uses bronchial epithelial cell, a human lung primary cell, with measurements taken at 24 hours after chemical dosing in a 96-well plate.BSK_BE3CAR is an assay component measured in the BSK_BE3C assay. It measures uPAR antibody related to regulation of gene expression using ELISA technology.Data from the assay component BSK_BE3CAR was analyzed into 1 assay endpoint. This assay endpoint, BSK_BE3CAR, was analyzed with bidirectional fitting relative to DMSO as the negative control and baseline of activity. Using a type of binding reporter, gain or loss-of-signal activity can be used to understand changes in the signaling as they relate to the gene PLAUR. Furthermore, this assay endpoint can be referred to as a primary readout, because this assay has produced multiple assay endpoints where this one serves a signaling function. To generalize the intended target to other relatable targets, this assay endpoint is annotated to the cytokine intended target family, where the subfamily is plasmogen activator.
The levels of cell surface (or secreted, indicated by the prefix "s") biomarker endpoints were measured by ELISA. Overt cytotoxicity to cells in confluent adherent cultures (all systems other than the BT system) was assessed by measuring total protein levels using sulforhodamine B (SRB) staining in parallel cultures at the time of biomarker measurements, indicated as SRB endpoints. For proliferation assays for adherent cell types, individual cell types are cultured at sub-confluence and relative cell numbers quantified by SRB staining at time points optimized for each system (48 h: 3C and CASM3C systems; 72 h: BT and HDF3CGF systems; 96 h: SAg system). SRB was performed by staining cells with 0.1% SRB after fixation with 10% TCA and reading wells at 560 nm.Viability and proliferation of PBMC (T cells) was quantified by Alamar Blue reduction for the SAg and BT systems. For PBMC viability (referred to as PBMC Cytotoxicity within the assay endpoint names), cells were plated (75,000/well in a 96-well plate) and then chemical samples added for 1 h before addition of activators, SEB and TSST-1 (20 ng/mL final concentration each). Cells were incubated for 90 h. Then, Alamar Blue (20 uL/well) (Invitrogen, Cat DAL1100) was added for 6 h, and the plates were read with a fluorescence microplate reader at 546/580 nm (excitation/emission). For PBMC proliferation, cells were plated and activated as above but incubated for only 16 h prior to addition of Alamar Blue. Plates were read after 6 h.
For the compound `CCN(C(=O)c1cc(C)cc(OC[C@H](C)Nc2ccncc2)c1)C(C)C`, the outcome was inactive. On the same count and under the same terms, next, `CCCCC(CC)COC(=O)CCCCCCCCC(=O)OCC(CC)CCCC` (stereo not given): “inactive”. As to `Cc1c(-c2cccnc2)c2ccccc2n1CCCCC(=O)O`, the result was inactive.

`CCOCCO`: the result was inactive. In the case of `CC(C)CCCCCCOC(=O)c1ccc(C(=O)OCCCCCCC(C)C)c(C(=O)OCCCCCCC(C)C)c1`, the outcome was inactive.

As for `O=C(O)c1cccc(N(Cc2cccnc2)c2ccc(OC(F)F)c(OC(F)F)c2)c1`, the result was inactive. As to `CCCCC(CC)COC(=O)c1ccc(C(=O)OCC(CC)CCCC)cc1` (stereo not given), the result was inactive.

With `CC(=O)OCCC(C)C`, the result was inactive. Still for that read-out and setting: next, `C=CC(=C)CCC=C(C)C`: “inactive”.

Regarding `O=C(OC[C@H]1O[C@@H](OC(=O)c2cc(O)c(O)c(OC(=O)c3cc(O)c(O)c(O)c3)c2)[C@H](OC(=O)c2cc(O)c(O)c(OC(=O)c3cc(O)c(O)c(O)c3)c2)[C@@H](OC(=O)c2cc(O)c(O)c(OC(=O)c3cc(O)c(O)c(O)c3)c2)[C@@H]1OC(=O)c1cc(O)c(O)c(OC(=O)c2cc(O)c(O)c(O)c2)c1)c1cc(O)c(O)c(OC(=O)c2cc(O)c(O)c(O)c2)c1`, the AC50 (in general, the concentration giving half of the maximal activity seen) is 4.13 µM (active).

On to `CCCC(=O)OCC`, for which the outcome was inactive. The same measure, in the same setting: next, `COC(=O)c1ccccc1O`: “inactive”. Still for that read-out and setting: next, `CN(C)c1ccc(N=NS(=O)(=O)O)cc1`: “inactive”; `Cc1ccc(O)cc1`: “inactive”.

In the case of `O=C(NS(=O)(=O)/C=C/c1ccccc1)c1ccc(F)cc1Cl`, the outcome was inactive.

For the compound `CCOC(=O)COc1ccc2c(c1)CC(NCC(O)c1cccc(Cl)c1)CC2` (stereo not given), the outcome was inactive. The same measure, in the same setting: next, `CC1=CC(=O)CC(C)(C)C1`: “inactive”; `CC[C@H]1CC[C@H](NCc2cc3c(cc2OC)[C@H]2C[C@H]2C(=O)N3C)[C@H](c2ccccc2)N1`: “inactive”. As to `COC(=O)c1c(Cl)c(Cl)c(C(=O)OC)c(Cl)c1Cl`, the result was inactive.

On to `CC[C@H]1OC(=O)[C@H](C)[C@@H](O[C@H]2C[C@@](C)(OC)[C@@H](O)[C@H](C)O2)[C@H](C)[C@@H](O[C@@H]2O[C@H](C)C[C@H](N(C)C)[C@H]2O)[C@](C)(O)C[C@@H](C)C(=O)[C@H](C)[C@@H](O)[C@]1(C)O`, for which the result was inactive.

As to `CC(C)CC(C)(O)C#CC(C)(O)CC(C)C` (stereo not given), the result was inactive. For the compound `CC(=O)c1ccc2c(c1)[C@H](NC(=O)c1ccc(F)cc1)[C@@H](O)C(C)(C)O2`, the result was inactive. Still for that read-out and setting: next, `Cc1ccc(N)cc1O`: “inactive”; `Clc1nc(Cl)c(Cl)c(Cl)c1Cl`: “inactive”.

Consider `CCC(C)(C)C(=O)O[C@H]1C[C@@H](C)C=C2C=C[C@H](C)[C@H](CC[C@@H]3C[C@@H](O)CC(=O)O3)[C@H]21`, for which the AC50 is 32.5 µM (active). Regarding `CC1(C)C(=O)N(Br)C(=O)N1Br`, the outcome was inactive. The same measure, in the same setting: next, `CC(C)=CCC/C(C)=C\CO`: “inactive”. For the compound `CC(C)=CCCC(C)=CC=O`, the outcome was inactive. As to `CCCCCCCCCCCCCCCO`, the result was inactive. Still for that read-out and setting: next, `O=C1OC(=O)C2C3C=CC(C3)C12` (stereo not given): “inactive”.

As for `COc1ccc(-n2nc(C(F)F)cc2-c2ccc(S(C)=O)cc2)cc1` (stereo not given), the result was inactive. For the compound `CCCCCCc1ccc(O)cc1O`, the AC50 was 34.1 µM (active). As to `C1N2CN3CN1CN(C2)C3`, the result was inactive. Same read-out and setting: next, `CCNc1ccccc1`: “inactive”; `Cn1c(=O)c2c(ncn2C)n(C)c1=O`: “inactive”; `CCCCCCCCO`: “inactive”.

`CC(C)CCO`: the result was inactive. Same read-out and setting: next, `CCCCCCCCCCCCc1ccccc1`: “inactive”; `Cn1cnc([N+](=O)[O-])c1Sc1ncnc2nc[nH]c12`: “inactive”. As to `O=C(CCCCCCCCc1cccnc1)N1CCC(C=C(c2ccccc2)c2ccccc2)CC1`, the AC50 was 17.9 µM (active).

The record behind these values is PubChem BioAssay (EPA / NIEHS).
